Assay outcomes deposited in PubChem BioAssay by National Center for Advancing Translational Sciences (NCATS).
Shown are actives, neighbours in structure and some others; about 7.3% of the full set was active somewhere.
Rab9 promoter act: activates the Rab9 promoter; Huh7 Rab9 promoter-luciferase reporter, luminescence, 24 h; Potency, µM (series often up to 9.22 µM), inactives show at the top dose activation, negative = inhibition, actives largely listed as activators; 320,000 compounds, 2.8% hits; note: % of control where 0% means no effect; nearly all actives have a fitted effect of over 60% in size
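Promoter activation is measured as luciferase luminescence in Huh7 cells stably transfected with a Rab9 promoter–luciferase construct, following 24 h compound exposure at 37 °C and 10 min reagent incubation at ambient temperature.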
SMN2 splice up: enhancers of SMN2 splice variant expression. HEK293 SMN2-luciferase splicing reporter, luminescence, 30-36 h. 210,000 compounds, 2.8% hits. AID 1458. Potency, µM (doses to about 46.1 µM), inactives show at the top dose activity change, positive = activation, hits mostly activators; note: % of control where 0% means no effect; nearly all actives have a fitted effect of over 55% in size
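HEK293 cells carry an SMN2 […]–luciferase reporter in which exon 7 inclusion puts luciferase in frame. Cells were plated 10-12 h before compound addition, then incubated 30-36 h at 37C. ONE-Glo luminescence was read; sodium butyrate at 4.5 mM final served as control.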
ELG1 genotox: inducers of genotoxicity in HEK293T ELG1-luciferase cells; HEK293T ELG1-luciferase reporter, luminescence, 16 h; Potency, µM (top dose mostly 46 µM), for the others: at the top dose activity change, positive = activation, hits mostly activators; 330,000 compounds, 1.3% hits; AID 504466; note: % of control where 0% means no effect; nearly all actives have a fitted effect of over 60% in size
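16 hr compound incubation (37 °C, 5% CO2) of HEK293T cells carrying luciferase-tagged ELG1; luciferase then measured by ONE-Glo luminescence after 30 min at RT.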
FLuc modulator: inhibits or activates purified firefly luciferase, miR-21 counter-screen; P08659; purified FLuc, Km substrates, luminescence inhibition; Potency, µM (series often up to 57.5 µM), without a hit: top-dose activity change, negative = inhibition, hits mostly inhibitors; 360,000 compounds, 6.9% hits; AID 588342;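 note: plate controls were vehicle for no effect and reference inhibitor for full effect; nearly all actives have a fitted effect of over 55% in size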
Target sequence (P08659 whole entry, looked up): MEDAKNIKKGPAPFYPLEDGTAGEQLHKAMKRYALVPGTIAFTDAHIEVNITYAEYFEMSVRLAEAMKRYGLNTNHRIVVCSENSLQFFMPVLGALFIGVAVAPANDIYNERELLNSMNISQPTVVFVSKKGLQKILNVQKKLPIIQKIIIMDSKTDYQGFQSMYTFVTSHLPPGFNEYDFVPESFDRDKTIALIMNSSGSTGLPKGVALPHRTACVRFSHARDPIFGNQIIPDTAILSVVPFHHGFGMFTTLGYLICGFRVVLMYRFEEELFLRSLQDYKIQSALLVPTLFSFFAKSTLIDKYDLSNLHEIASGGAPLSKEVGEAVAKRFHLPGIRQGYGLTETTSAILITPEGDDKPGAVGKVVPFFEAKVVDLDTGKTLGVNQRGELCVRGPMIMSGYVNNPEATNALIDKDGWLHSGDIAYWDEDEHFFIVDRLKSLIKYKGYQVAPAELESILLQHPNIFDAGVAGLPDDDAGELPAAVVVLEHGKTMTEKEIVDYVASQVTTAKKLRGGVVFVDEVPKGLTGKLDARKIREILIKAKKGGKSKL
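Biochemical qHTS of compounds, final roughly 60 µM downward over six points, against 10 nM purified firefly luciferase using Km concentrations of substrates (10 uM D-luciferin, 10 uM ATP) in Tris acetate pH 7.5 buffer; luminescence output.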
KinaseGlo FLuc: counter-screen: inhibitors of Kinase-Glo firefly luciferase; Q27757; Kinase-Glo luciferase, ATP luminescence, 8 min; Potency, µM (series often up to 38.3 µM), without a hit: at the highest dose activity change, negative = inhibition, actives largely listed as inhibitors; 200,000 compounds, 0.28% hits; AID 1379; note: % is set by controls: 0 for no effect and ±100 for the full control effect; nearly all actives have a fitted effect of over 60% in size
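Light output from Kinase-Glo luciferase with luciferin and 10 uM ATP in 50 mM imidazole pH 7.2, KCl, MgCl2, Tween 20, BSA; compound pin-delivered, 8-min ambient incubation, then luminescence read.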
NPC1 promoter act: activators of NPC1 promoter; Huh7 NPC1 promoter luciferase reporter, 24 h; Potency, µM (doses to about 9.22 µM), inactives show at the highest dose activation, usual class: activators; 320,000 compounds, 2.4% hits; note: % of control where 0% means no effect; nearly all actives have a fitted effect of over 60% in size
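Luminescence from an NPC1 promoter-driven luciferase reporter in stably transfected Huh7 cells was measured after 24 h compound treatment at 37 °C, followed by 10 min ambient incubation with luciferase detection reagent.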
* marks the source's active call; other numbers are inactive results; ? = inconclusive; / = no result shown; [ ] = another dose, or the depositor's remark. Calls come from the whole dose curve; as a rule, active = well fitted curve in the direction sought with a large enough effect; inconclusive = small, poorly fitted or top-dose-only effect, or another doubt; inactive = no such curve, though single readings can be large; an effect the other way counts as inactive or inconclusive. Potency is the fitted concentration of half-maximal effect.

SMILES	Rab9 promoter act	SMN2 splice up	ELG1 genotox	FLuc modulator	KinaseGlo FLuc	NPC1 promoter act
COC(=O)c1cc(-c2cccs2)nn1-c1ccccc1	-11%	5%	-4%	-14%	-2%	-2%
O=C(CCN1CCN(CCO)CC1)Nc1ccc(C2CCCC2)cc1	-3%	-17%	2%	4%	-1%	-9%
O=c1[nH]c(=O)n(C2CCCO2)cc1Br (stereo unspecified)	-4%	35µM*	-5%	4%	-1%	2%
COC(=O)c1cccc(Nc2ncnc3sccc23)c1	22%	-41%	-6%	?	4%	-4%
COc1ccc(S(=O)(=O)NCC(c2ccc3c(c2)OCO3)N2CCN(c3ccccc3)CC2)cc1 (stereo unspecified)	-2%	/	-7%	2%	/	-2%
Fc1ccccc1-c1nc(-c2ccncc2)no1	1.8µM*	/	?	8.5µM*	/	1.8µM*
Cn1c(N)c(C(=O)Nc2ccc3ccccc3c2)sc1=S	2.2µM*	?	?	?	0%	1.8µM*
COc1ccc(OC)c(/C=C/C(=O)Nc2cccc(S(=O)(=O)NC3=NCCCCC3)c2)c1	-2%	/	-1%	?	/	-2%
Cc1cn2c(=O)cc(COC(=O)c3ccc(NC(=O)COc4ccccc4F)cc3)nc2s1	/	/	/	5%	/	/
O=C(CSC(=S)N1CCCCC1)N1N=CCC1c1ccccc1 (stereo unspecified)	22%	-4%	?	21µM*	-4%	26%
O=S(=O)(Nc1ccc2c(c1)OCCO2)c1cccs1	5%	1%	7.3µM*	?	0%	2%
N#Cc1ccccc1COc1ccc(/C=C/C(=O)O)cc1	-18%	-18%	-2%	2.4µM*	0%	-5%
O=C(Cc1cccs1)Nc1ccccc1C(=O)O	?	10µM*	?	15µM*	-3%	20%
Cc1ccc(NC(=O)CCc2c(C)nn(-c3ccc(N4CCOCC4)nn3)c2C)cc1C	0%	/	6%	?	/	5%
COc1ccc(C(=O)Nn2c(SCC(=O)NCc3ccccc3)nc3ccccc3c2=O)cc1	0.13µM*	?	0.082µM*	2.7µM*	-18%	0.4µM*
COc1ccc(NCc2nnc(SCC(=O)Nc3cc(C(F)(F)F)ccc3Cl)o2)cc1	-3%	6%	-1%	17µM*	-5%	-2%
CCCCn1c(CN2C(=O)c3ccccc3C2=O)nc2ccccc2c1=O	-5%	-13%	11%	2%	0%	0%
O=C(CSc1nc2ccccc2c(=O)n1CC1CCCCC1)N1CCOCC1	-2%	10%	1%	0%	1%	4%
CCOC(=O)C1CCCN(c2ncnc3c2cnn3-c2ccc(OC)cc2)C1 (stereo unspecified)	?	11µM*	5.2µM*	?	-1%	?
O=C(Cc1ccccc1F)Nc1nc(-c2ccc(F)cc2)cs1	?	/	-14%	11µM*	/	8%
COc1ccc(-c2cc(-c3ccccc3)no2)cc1	0.4µM*	/	?	0.38µM*	/	0.5µM*
Cc1cc(C)n(CC(=O)N/N=C/c2cccs2)n1	3%	-7%	7%	17µM*	-4%	-2%
O=C(Nc1ccn(Cc2ccccc2)n1)c1cccc(Cn2cc([N+](=O)[O-])cn2)c1	4%	-13%	-7%	15µM*	-3%	4%
Oc1ccc(-c2[nH]nc(-c3ccccc3)c2-c2nc3ccccc3[nH]2)cc1	2%	-9%	1%	-2%	-6%	-3%
CCOC(=O)c1cc(-c2ccc(F)cc2)nc2c1c(=O)[nH]c(=O)n2Cc1ccccc1	0%	/	?	0%	/	-4%
SMILES	Rab9 promoter act	SMN2 splice up	ELG1 genotox	FLuc modulator	KinaseGlo FLuc	NPC1 promoter act
O=C(O)c1ccc(N/N=C/c2ccc(F)c(F)c2)cc1	0.32µM*	1.4µM*	5.2µM*	1.7µM*	-8%	0.32µM*
CCOC(=O)c1cc2ccc3ccccc3c2oc1=O	0%	/	4%	-15%	/	-10%
CCCS(=O)(=O)Nc1cccc(-c2cn3ccc(C)cc3n2)c1	/	13µM*	/	12µM*	/	/
O=[N+]([O-])c1ccc(S(=O)(=O)NCC(c2cccnc2)N2CCc3ccccc32)cc1 (stereo unspecified)	-4%	/	-2%	-1%	/	-2%
COC(=O)N/N=C/c1ccccc1	4%	30%	10%	-16%	-7%	-2%
Cc1cccc(N(CC(=O)NCCSCc2ccccc2)S(C)(=O)=O)c1	1%	/	-5%	1%	0%	-3%
CCOC(=O)/C(=N\Nc1ncnc2ccccc12)c1ccc(OC)cc1	3.2µM*	/	?	5.4µM*	/	3.5µM*
O=C(Nc1ccc2nc(-c3cccnc3)[nH]c2c1)C1CCCCC1	14%	4%	1%	12µM*	-3%	8%
COc1cccc2cc(C(C)=O)c(=O)oc12	-1%	11%	2%	3%[2.3 µM]	0%	-1%
CC(C)C(=O)Nc1ccc(NC(=O)c2cccc(F)c2)cn1	2.8µM*	10%	?	?	-5%	27%
COc1cc(C=O)ccc1OCc1ccc(Cl)nc1	10%	/	?	4.8µM*	1%	-1%
O=C(Nc1ccc(Oc2ncccn2)cc1)c1ccco1	20%	-4%	9%	-4%	-10%	9%
CCCc1nc2ccc(NC(=O)c3ccco3)cc2c(=O)n1Cc1ccc(Cl)cc1	9%	-8%	-7%	-16%	1%	7%
COc1ccc(NC(=O)CCSc2ccc(F)cc2)cc1	3.5µM*	/	?	15µM*	/	?
O=C(COC(=O)c1ccc(O)cc1O)c1ccc2c(c1)OCO2	6%	/	7%	8.5µM*	/	?
COc1ccc(C2OC(=O)c3ccccc3S2)cc1 (stereo unspecified)	14%	-17%	8%	?	1%	0%
Cc1ccccc1NC(=O)NNC(=O)c1ccc2ccccc2c1	-3%	/	7%	-1%	/	-1%
Cn1cccc1/C=N/NC(=O)c1ccccn1	3.5µM*	/	?	13µM*	/	?
O=C(CN1C(=O)c2ccccc2S1(=O)=O)c1ccc2c(c1)OCCO2	-47%	/	-12%	5.4µM*	/	-37%
O=C(NC(=S)Nc1ccc2[nH]ncc2c1)c1ccccc1	?	22%	15%	?	-6%	?
NS(=O)(=O)c1ccc2nc(NC(=O)c3ccc(Br)o3)sc2c1	?	18µM*	?	9.5µM*	-4%	?
CCOc1ccc2nc(N(Cc3cccnc3)C(C)=O)sc2c1	/	/	/	-12%	/	/
C/C(=N\NC(=O)c1ccc(Br)cc1)c1ccccc1	1.3µM*	13µM*	?	3.4µM*	-9%	0.56µM*
